We go through eight compounds from PubChem BioAssay (NCI).

The structures appear in SMILES notation. Compounds without any hit were thinned out: in the full panel of roughly 83,000, 20% have a hit.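 96-well plates, one dose, 48 hours. Percent growth reported; active if below 10.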 Values without a mark were called inactive. Calls of active or inactive are those of the source.

Some test systems named below: NCI-H23 lung; NCI-H322M lung; HOP-62 NSCLC; NCI-H460 lung; HOP-92 NSCLC; NCI-H522 lung; A549/ATCC NSCLC; 786-0 renal; COLO 205 colon; DU-145 prostate; K-562 leukemia; MALME-3M melanoma; MDA-MB-231 breast; RXF 393 renal; SF-268 CNS; SF-295 CNS; SF-539 CNS; UACC-257 melanoma; M14 melanoma; NCI-H226 lung.
Holding throughout (test): NCI-60 one-dose screen, 48 h (100 = growth as untreated, 0 = no growth, -100 = all killed)
What all share (conditions): 10 µM unless noted

Turning to `O=C1Nc2ccc(F)cc2/C1=N/c1nnc(Sc2ccccc2)s1`, the growth with NCI-H23 lung is 87.4%; with NCI-H322M lung it was 103%; in the assay on HOP-62 NSCLC it was 94.7%; in the assay with NCI-H460 lung it was 95.6%; with HOP-92 NSCLC it was 96.9%; in the assay with NCI-H522 lung it was 77.2%. Besides, the growth in the assay on A549/ATCC NSCLC was 96.8%; in the assay with 786-0 renal, 105%; in the assay on COLO 205 colon it was 119%; in the assay with DU-145 prostate it was 105%; in the assay on K-562 leukemia, 79.7%; in the assay on MALME-3M melanoma, 110%. The growth in the assay with MDA-MB-231 breast was 87.1%; in the assay on RXF 393 renal it was 110%; with SF-268 CNS it was 94.2%; with SF-295 CNS, 108%; with SF-539 CNS, 88.5%; in the assay on UACC-257 melanoma, 100%. Besides, the growth with M14 melanoma was 99.2%.
For the compound `CC(=O)N/C(=C1/OC(C(O)C(O)C(O)CO)CN1C)[P+](c1ccccc1)(c1ccccc1)c1ccccc1` (stereo unspecified), the growth with NCI-H23 lung is 106%; in the assay with NCI-H322M lung it was 95.1%; in the assay with HOP-62 NSCLC it was 91.4%; in the assay on NCI-H460 lung it was 108%; with HOP-92 NSCLC it was 101%; in the assay on NCI-H522 lung, 93.5%. The growth was 102% with A549/ATCC NSCLC; 102% in the assay with 786-0 renal; 107% with COLO 205 colon; 105% in the assay with DU-145 prostate; 97.6% in the assay on K-562 leukemia; 90.5% in the assay with MALME-3M melanoma. Moreover, the growth in the assay with MDA-MB-231 breast is 103%; with RXF 393 renal it was 97%; with SF-268 CNS it was 102%; with SF-295 CNS it was 100%; in the assay with SF-539 CNS, 97.6%; in the assay on UACC-257 melanoma, 104%. The growth in the assay on M14 melanoma is 99.7%.
Consider `CCCCCCC(CCCC)COC(=O)c1ccc(Cl)cc1` (stereo unspecified), for which the growth with NCI-H23 lung was 110%; with NCI-H322M lung, 111%; with HOP-62 NSCLC, 119%; with NCI-H460 lung, 102%; in the assay on HOP-92 NSCLC, 89.5%; with NCI-H522 lung it was 105%. In addition, the growth in the assay on A549/ATCC NSCLC is 117%; in the assay on 786-0 renal it was 103%; in the assay on COLO 205 colon it was 108%; in the assay with DU-145 prostate, 105%; in the assay on K-562 leukemia it was 104%; in the assay on MALME-3M melanoma, 111%. For the same compound, the growth in the assay on MDA-MB-231 breast was 106%; in the assay on RXF 393 renal, 105%; in the assay with SF-268 CNS, 102%; in the assay with SF-295 CNS, 102%; in the assay on SF-539 CNS, 106%; with UACC-257 melanoma, 112%. In addition, the growth with M14 melanoma was 104%.
On to `CC(=O)c1c(Nc2ccc(F)c(F)c2F)[nH]c2c(F)cc(F)cc2c1=O`, for which the growth in the assay on NCI-H23 lung is -3.83% (active); in the assay on NCI-H322M lung, 4.47% (active); with HOP-62 NSCLC, -21.5% (active); in the assay on NCI-H460 lung, 2.98% (active); with HOP-92 NSCLC it was -18.8% (active); with NCI-H522 lung, -11.1% (active). Moreover, the growth is 4.48% (active) in the assay with A549/ATCC NSCLC; 12.1% in the assay on 786-0 renal; -65% (active) with COLO 205 colon; 18.1% with DU-145 prostate; 7.47% (active) in the assay on K-562 leukemia; -22.6% (active) in the assay on MALME-3M melanoma. In addition, the growth in the assay with MDA-MB-231 breast is -1.7% (active); in the assay with RXF 393 renal, -4.56% (active); with SF-268 CNS, 17.9%; with SF-295 CNS, -35.3% (active); in the assay on SF-539 CNS, 1.53% (active); in the assay with UACC-257 melanoma it was -18.4% (active). Moreover, in the assay with M14 melanoma, the growth is 2.68% (active).
Take `COc1ccc2cc(Cn3cc[n+](Cc4ccc5ccccc5c4)c3)ccc2c1`: the growth was 36% with NCI-H23 lung; 65.8% with NCI-H322M lung; 49.8% in the assay on HOP-62 NSCLC; 38.3% with NCI-H460 lung; -11.8% (active) with HOP-92 NSCLC; -13.6% (active) in the assay on NCI-H522 lung. The growth is 57.1% in the assay with A549/ATCC NSCLC; 51% in the assay with 786-0 renal; -66.3% (active) in the assay with COLO 205 colon; 52.2% in the assay on DU-145 prostate; 18.4% in the assay with K-562 leukemia; 24.3% with MALME-3M melanoma. The growth with MDA-MB-231 breast was 29.8%; in the assay with RXF 393 renal, 4.94% (active); in the assay on SF-268 CNS, 22.6%; in the assay with SF-295 CNS it was 67%; in the assay on SF-539 CNS, 48.5%; in the assay on UACC-257 melanoma, -15.8% (active). Besides, the growth in the assay on M14 melanoma was 17.5%.
Regarding `O=C1NC(=C(Cl)Cl)/C(=N/S(=O)(=O)NCCc2c[nH]c3ccccc23)N1`, the growth with NCI-H23 lung was 97.4%; in the assay with NCI-H226 lung it was 86%; in the assay on HOP-62 NSCLC it was 56.9%; with NCI-H460 lung it was 66.8%; in the assay on NCI-H522 lung, 17.2%; in the assay with A549/ATCC NSCLC it was 99.3%. Besides, the growth in the assay with 786-0 renal is 66.5%; in the assay with COLO 205 colon, 110%; in the assay on DU-145 prostate, 92.3%; in the assay with K-562 leukemia it was 55%; in the assay on MALME-3M melanoma it was 70%; with MDA-MB-231 breast, 44.8%. In addition, the growth in the assay with RXF 393 renal was 81.9%; in the assay with SF-268 CNS it was 21.4%; with SF-295 CNS, 98.7%; in the assay on SF-539 CNS it was 25.1%; in the assay on UACC-257 melanoma it was 73.9%; with M14 melanoma it was 83.8%.
Turning to `COc1ccc(NC(=O)c2sc3nc(C)c(C(O)c4ccccc4)cc3c2N)cc1` (stereo unspecified), the growth in the assay with NCI-H23 lung was 28.7%; in the assay on NCI-H322M lung, 56.8%; with HOP-62 NSCLC it was 28.2%; with NCI-H460 lung, 10.1%; in the assay on HOP-92 NSCLC, 78.9%; in the assay on NCI-H522 lung, 10.2%. The growth in the assay with A549/ATCC NSCLC is 24.9%; with 786-0 renal it was 40.7%; in the assay with COLO 205 colon, -5.84% (active); in the assay with DU-145 prostate it was 14.1%; in the assay with K-562 leukemia it was 8.04% (active); in the assay with MALME-3M melanoma it was 38%. In addition, the growth was 27.7% in the assay on MDA-MB-231 breast; -7.22% (active) in the assay with RXF 393 renal; 50.3% with SF-268 CNS; 23.1% in the assay with SF-295 CNS; -4.84% (active) in the assay with SF-539 CNS; 64.4% in the assay on UACC-257 melanoma. Besides, the growth in the assay on M14 melanoma was 7.65% (active).
With `CN(C)c1ccc(C(=NO)c2ccc(N(C)C)cc2)cc1`, the growth was 47.3% with NCI-H23 lung; 81.3% in the assay with NCI-H322M lung; 46.2% in the assay with HOP-62 NSCLC; 7.18% (active) in the assay with NCI-H460 lung; 37.8% with HOP-92 NSCLC; -25.8% (active) in the assay on NCI-H522 lung. In addition, the growth was 31.4% in the assay with A549/ATCC NSCLC; 57.3% in the assay on 786-0 renal; 42.8% with COLO 205 colon; 56% with DU-145 prostate; 17% with K-562 leukemia; 29.8% in the assay on MALME-3M melanoma. The growth is 63.5% in the assay with MDA-MB-231 breast; 33.5% in the assay with RXF 393 renal; 50.6% with SF-268 CNS; 3.86% (active) in the assay on SF-295 CNS; 33.7% in the assay with SF-539 CNS; 41.4% with UACC-257 melanoma. In the assay with M14 melanoma, the growth is 17.4%.
